Sampled rows, rich in hits. Any-hit rate of the full collection: about 3.7%.
GPR7 antag – antagonists of human GPR7 (neuropeptides B/W receptor 1); P48145; inhibition, % at 4.4 µM; GPR7-expressing cells, fluorescence antagonist assay; actives 1.1% (n = 290,000); in the data active = inhibition above about 16%, passing the limit was not always enough;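 also: cells stimulated with the agonist NPW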
Target sequence (P48145 whole entry, looked up): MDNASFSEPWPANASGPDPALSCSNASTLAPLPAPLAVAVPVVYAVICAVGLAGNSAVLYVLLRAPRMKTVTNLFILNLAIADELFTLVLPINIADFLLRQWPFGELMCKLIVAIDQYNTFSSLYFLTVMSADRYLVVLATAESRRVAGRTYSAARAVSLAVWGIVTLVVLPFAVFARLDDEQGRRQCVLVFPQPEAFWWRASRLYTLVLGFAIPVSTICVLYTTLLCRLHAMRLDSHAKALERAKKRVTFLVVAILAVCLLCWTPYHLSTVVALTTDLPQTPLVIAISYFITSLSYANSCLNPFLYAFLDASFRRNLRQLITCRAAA
Kir21 inh – blocks the mouse Kir2.1 inward-rectifier potassium channel; P35561; HEK293-Kir2.1, FluxOR thallium flux fluorescence; hits give low values; B-score at 10 µM; actives 0.85% (n = 310,000); AID 1672;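 active = fluorescence ratio B-score at or below minus 3 SD of library scores, with starting-brightness B-score within 2 SD, cut at about -4.2 in these data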;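 also: channel flux triggered by added potassium and thallium sulfate stimulus; B-score of peak minus minimum fluorescence over baseline after thallium stimulus; more negative B-score means stronger Kir2.1 block with less thallium influx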
CHT inh – human CHT choline transport inhibition; CHT-expressing cells, membrane potential dye, choline response; hits give low values; actives 0.86% (n = 310,000); B-score at 10 µM; AID 488975;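 active = B-score over 3 SD under the library average, and starting fluorescence ratio not unusually high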;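 also: choline stimulus applied at its EC90 after an EC20 pre-addition; B-score computed on integrated fluorescence ratio after choline addition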
ANO1 block – inhibitors of mouse TMEM16A calcium-activated chloride channel; HEK293 TMEM16A/YFP iodide influx fluorescence, ionomycin; normalized B-score (activity score, 25-100; higher = stronger inhibition) at 10 µM; actives 1.2% (n = 310,000); AID 588511;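 active = ratio plate-corrected score three or more library SD toward inhibition, starting fluorescence score within five deviations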;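 also: score derived from kinetic fluorescence span divided by baseline fluorescence per well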
CHT PAM – allosterically activates the human high affinity choline transporter; CHT-expressing cells, membrane potential dye, choline EC20; hits give high values; LV-AA mutant CHT in HEK293 cells; actives 0.49% (n = 310,000); Q9GZV3; B-score at 10 µM;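 active = initial fluorescence not abnormally high and integrated response B-score, plate-corrected, over 3 SD above library mean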
ANO1 activ – activators or potentiators of mouse TMEM16A chloride channel; Q8BHY3; HEK293 TMEM16A/YFP-H148Q/I152L, iodide quench fluorescence; hits give low values; B-score at 10 µM; actives 0.3% (n = 340,000); AID 623877;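 active = fluorescence-ratio B-score plate-corrected deviation score at least 3 library SD below zero, with starting fluorescence score within 5 deviations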;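 also: channel opened by trigger with iodide after compound preincubation; score built on the fluorescence ratio of max minus min over baseline; more negative score means more quench and so TMEM16A activation or potentiation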
hERG ctr – hERG (human) inhibition as Kir2.1 counter-screen; inhibition, % at 10 µM; AID 2236; hERG-expressing cells, thallium flux; shares compounds with Kir21 inh; actives 20% (n = 320);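 also: host cells are CHO cells stably expressing hERG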
KCNK9 inh – human KCNK9 off-target activity of Kir2.1 blockers. shares compounds with Kir21 inh. inhibition, % at 10 µM. KCNK9-expressing cells, ion flux inhibition. actives 5% (n = 320)
Kir21 ephys inh – mouse Kir2.1 inward rectifier channel inhibition. actives 71% (n = 320). inhibition, % at 25 µM. shares compounds with Kir21 inh. Kir2.1 cells, automated patch-clamp current inhibition
GPR7 antag conf – confirmation of human GPR7 antagonists; actives 52% (n = 2,400); shares compounds with GPR7 antag; GPR7-expressing cells, calcium fluorescence antagonist mode; inhibition, % at 4.4 µM; in the data active = inhibition above about 24%;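 also: stimulated with the GPR7 agonist NPW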
MCHR1 antagonist – counter-screen for GPR7 antagonists: antagonists of human MCHR1; shares compounds with GPR7 antag; MCHR1-expressing cells, fluorescence antagonist assay; inhibition, % at 4.4 µM; actives 62% (n = 2,400); in the data active = inhibition above about 22%
CHT block conf – human CHT inhibition, confirmatory screen; shares compounds with CHT inh; CHT-expressing cells, choline membrane potential dye; LV-to-AA substituted CHT, HEK293 cells; CHT activity remaining % of control (hits give low values), % at 10 µM; actives 70% (n = 2,400); AID 493221;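 active = choline transporter activity left, mean of duplicates at 10 µM, below buffer-only control mean minus 3 SD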;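 also: depolarization triggered by choline at its EC90 following an EC20 pre-addition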
HEK293 MPD ctr – activity in parental HEK293 cells lacking CHT; shares compounds with CHT inh; membrane potential dye, choline response; active = decrease or increase beyond buffer ±3SD; membrane potential ratio readout (active if shifted either direction beyond buffer ±3SD; no single direction) at 10 µM; actives 4% (n = 2,400);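 also: parental cells lack the transporter so any hit is non-specific; ratio is peak minus trough fluorescence over baseline after EC90 choline challenge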
Hits are given with their value. Unless noted, no rule for the calls is given here.

Screening Cc1ccccc1OCC(=O)NS(=O)(=O)c1ccc(Cl)cc1 returned GPR7 antag inactive, Kir21 inh inactive, CHT inh inactive, ANO1 block inactive, CHT PAM inactive and ANO1 activ inactive.
`COc1cc(OC)c(OC)cc1CCC(C)NCCC(c1ccccc1)c1ccccc1` (stereo not given) gave GPR7 antag 60, Kir21 inh -11, CHT inh inactive, ANO1 block inactive, CHT PAM inactive, ANO1 activ inactive, hERG ctr 68%, KCNK9 inh inactive, Kir21 ephys inh 5.1%, GPR7 antag conf 55 and MCHR1 antagonist 49.
For CCN(CC)S(=O)(=O)c1cc(C)ccc1SC the results were GPR7 antag inactive, Kir21 inh inactive, CHT inh inactive, ANO1 block inactive, CHT PAM inactive and ANO1 activ inactive.
`CN1CCC(N(C)C(=O)c2cc(=O)c3ccccc3o2)CC1` gave GPR7 antag inactive, Kir21 inh inactive, CHT inh inactive, ANO1 block inactive, CHT PAM inactive, ANO1 activ inactive, hERG ctr inactive, KCNK9 inh inactive and Kir21 ephys inh inactive.
Screening O=S(=O)(NCc1csc(-c2cccs2)n1)c1ccc(Cl)cc1 returned GPR7 antag inactive, Kir21 inh -11, CHT inh -6.6, ANO1 block inactive, CHT PAM inactive, ANO1 activ inactive, hERG ctr inactive, KCNK9 inh inactive, Kir21 ephys inh 22%, CHT block conf 70% and HEK293 MPD ctr inactive.
Screening Cc1ccc(NC(=O)COc2ccccc2CNC(C)(C)CC(C)(C)C)cc1 returned GPR7 antag 25, Kir21 inh -6.3, CHT inh inactive, ANO1 block inactive, CHT PAM inactive, ANO1 activ inactive, hERG ctr 50%, KCNK9 inh 37%, Kir21 ephys inh inactive, GPR7 antag conf 35 and MCHR1 antagonist 46.
For COc1ccc(C(CCNC(C)c2ccccc2)C(C)C)cc1 (stereo not given) the results were GPR7 antag 33, Kir21 inh -11, CHT inh inactive, ANO1 block inactive, CHT PAM inactive, ANO1 activ inactive, hERG ctr inactive, KCNK9 inh inactive, Kir21 ephys inh 2.7%, GPR7 antag conf 36 and MCHR1 antagonist 31.
For CC(C)CCN(Cc1ccco1)S(=O)(=O)c1csc(C(N)=O)c1 the results were GPR7 antag inactive, Kir21 inh -8.2, CHT inh inactive, ANO1 block inactive, CHT PAM inactive, ANO1 activ inactive, hERG ctr inactive, KCNK9 inh inactive and Kir21 ephys inh 22%.
For C[C@H](NC(=O)c1nc[nH]c1C(=O)NCC(=O)OCc1ccccc1)C(=O)OC(C)(C)C the results were GPR7 antag inactive, Kir21 inh inactive, CHT inh inactive, ANO1 block inactive, CHT PAM inactive and ANO1 activ inactive.
`C#CC(CO)N(CCN(Cc1ccccc1)C(C#C)CO)Cc1ccccc1` (stereo not given) gave Kir21 inh -11, CHT inh inactive, ANO1 block inactive, CHT PAM inactive, ANO1 activ inactive, hERG ctr inactive, KCNK9 inh inactive, Kir21 ephys inh 3.9% and MCHR1 antagonist inactive.
`CC(NCCC(Cc1ccccc1)c1ccco1)c1ccccc1` (stereo not given) gave GPR7 antag 24, Kir21 inh -14, CHT inh inactive, ANO1 block inactive, CHT PAM inactive, ANO1 activ inactive, hERG ctr inactive, KCNK9 inh inactive, Kir21 ephys inh inactive, GPR7 antag conf 41 and MCHR1 antagonist 50.
Screening Cc1nn(C)cc1CN(C)C(=O)CCc1nnc(CCC2CCCCC2)o1 returned GPR7 antag inactive, Kir21 inh inactive, CHT inh inactive, ANO1 block inactive, CHT PAM inactive and ANO1 activ inactive.
For CC(=O)c1ccc(NC(=O)C(C)OC(=O)c2cccc(-n3cnnn3)c2)cc1 (stereo not given) the results were Kir21 inh inactive, CHT inh inactive, ANO1 block inactive, CHT PAM inactive and ANO1 activ inactive.
`CCN(C(=O)CCS(=O)(=O)c1cccc2nonc12)c1ccc(C)c(C)c1` gave GPR7 antag inactive, Kir21 inh inactive, CHT inh inactive, ANO1 block inactive, CHT PAM inactive and ANO1 activ inactive.
For Clc1ccc(OCCOCCNCc2ccccc2)cc1Cl the results were GPR7 antag 90, Kir21 inh -8.7, CHT inh inactive, ANO1 block inactive, CHT PAM inactive, ANO1 activ inactive, hERG ctr 51%, KCNK9 inh inactive, Kir21 ephys inh 42%, GPR7 antag conf inactive and MCHR1 antagonist 27.
Screening CN(C(=O)c1cc2ccccc2cc1O)C1CCCCC1 returned GPR7 antag inactive, Kir21 inh inactive, CHT inh inactive, ANO1 block inactive, CHT PAM inactive and ANO1 activ inactive.
Screening CN(CC(=O)Nc1ccc(Cl)c(Cl)c1)C(=O)CC1OC(=O)c2ccccc21 (stereo not given) returned Kir21 inh inactive, CHT inh inactive, ANO1 block inactive, CHT PAM inactive and ANO1 activ inactive.
CN(C)CCSc1nc(-c2ccccc2)nc2c1CCC2 was read as GPR7 antag inactive, Kir21 inh inactive, CHT inh inactive, ANO1 block inactive, CHT PAM inactive and ANO1 activ inactive.
Screening Cc1ccc(CSc2nnc(CCNC(=O)OC(C)(C)C)o2)cc1 returned GPR7 antag inactive, Kir21 inh -11, CHT inh -5.3, ANO1 block inactive, CHT PAM inactive, ANO1 activ inactive, hERG ctr inactive, KCNK9 inh inactive, Kir21 ephys inh 60%, CHT block conf 69% and HEK293 MPD ctr inactive.
